tested on: MCF10A; test: perturbation Mahalanobis distance of morphological profile vs DMSO controls (Mahalanobis distance (SD units)); higher = stronger morphological change, active = 7 or more; settings: screen batch: Batch2_Mahalanobis_Distance; 72 h
Protocol: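 MCF10A cells were seeded onto drugs dispensed acoustically into 384-well plates, using one dose per drug chosen from its human peak plasma concentration, and incubated for 72 h at 37 °C. Cells were stained for DNA, tubulin and mitochondria and imaged; 78 CellProfiler features were extracted, plate-normalised and compared with DMSO wells.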

Row | SMILES | perturbation Mahalanobis distance
1 | CCC1(c2ccccc2)NC(=O)N(C)C1=O (stereo not given) [Mephenytoin] (343.8 µM) | 3.69 (inactive)
2 | O=C(Nc1ccc([N+](=O)[O-])cc1Cl)c1cc(Cl)ccc1O [Niclosamide] (5.3 µM) | 5.7 (inactive)
3 | CNNCc1ccc(C(=O)NC(C)C)cc1 [Procarbazine] (13.6 µM) | 2.28 (inactive)
4 | Nc1nc(=O)c2ncn(COC(CO)CO)c2[nH]1 [Ganciclovir] (98 µM) | 3.75 (inactive)
5 | O=C1OCCN1/N=C/c1ccc([N+](=O)[O-])o1 [Furazolidone] (22.2 µM) | 3.27 (inactive)
6 | OC(CCCN1CCCCC1)(c1ccccc1)c1ccccc1 [Diphenidol] (2.6 µM) | 3.04 (inactive)
7 | CS(=O)(=O)OCCCCOS(C)(=O)=O [Busulfan] (1.4 µM) | 2.95 (inactive)
8 | Cc1ccc(NC(=O)c2ccc(CN3CCN(C)CC3)cc2)cc1Nc1nccc(-c2cccnc2)n1 [Imatinib] (14 µM) | 6.84 (inactive)
9 | CCOC(=O)c1ncn2c1CN(C)C(=O)c1cc(F)ccc1-2 [Flumazenil] (1.6 µM) | 3.54 (inactive)
10 | Cc1ccccc1C(=O)Nc1ccc(C(=O)N2CCC[C@@H](O)c3cc(Cl)ccc32)c(C)c1 [Tolvaptan] (11.1 µM) | 6.06 (inactive)
11 | Cc1nc2n(c(=O)c1CCN1CCC(c3noc4cc(F)ccc34)CC1)CCCC2 [Risperidone] (73 µM) | 2.4 (inactive)
12 | Cc1oncc1C(=O)Nc1ccc(C(F)(F)F)cc1 [Leflunomide] (333.1 µM) | 2.68 (inactive)
13 | Clc1ccc(C(c2ccccc2Cl)C(Cl)Cl)cc1 (stereo not given) [Mitotane] (62.5 µM) | 4.02 (inactive)
14 | COc1cc2nc(N3CCN(C(=O)C4CCCO4)CC3)nc(N)c2cc1OC (stereo not given) [Terazosin] (1 µM) | 2.82 (inactive)
15 | COc1cc2ncnc(Nc3ccc(F)c(Cl)c3)c2cc1OCCCN1CCOCC1 [Gefitinib] (34.7 µM) | 3.28 (inactive)
16 | CC(=O)O[C@@]12CO[C@@H]1C[C@H](O)[C@@]1(C)C(=O)[C@H](O)C3=C(C)[C@@H](OC(=O)[C@H](O)[C@@H](NC(=O)OC(C)(C)C)c4ccccc4)C[C@@](O)([C@@H](OC(=O)c4ccccc4)[C@H]21)C3(C)C [Docetaxel] (22.7 µM) | 2.26 (inactive)
17 | NC(=O)NO [Hydroxyurea] (650 µM) | 15.4 (active)
18 | c1ccc([C@H]2CN3CCSC3=N2)cc1 [Levamisole] (11.7 µM) | 2.52 (inactive)

Row | SMILES | perturbation Mahalanobis distance
19 | CCOC(=O)C1=C[C@@H](OC(CC)CC)[C@H](NC(C)=O)[C@@H](N)C1 [Oseltamivir] (1 µM) | 1.77 (inactive)
20 | CC(=O)S[C@@H]1CC2=CC(=O)CC[C@]2(C)[C@H]2CC[C@@]3(C)[C@@H](CC[C@@]34CCC(=O)O4)[C@H]12 [Spironolactone] (3 µM) | 5.83 (inactive)
21 | CCN(CC)C(=S)SSC(=S)N(CC)CC [Disulfiram] (6.7 µM) | 3 (inactive)
22 | CC(=O)O.C[C@H](N)C(=O)O.NCCCC[C@H](N)C(=O)O.N[C@@H](CCC(=O)O)C(=O)O.N[C@@H](Cc1ccc(O)cc1)C(=O)O [Glatiramer Acetate] (50 µM) | 2.3 (inactive)
23 | NC(=O)N[C@@H](CCC(=O)O)C(=O)O [Carglumic Acid] (68.4 µM) | 2.6 (inactive)
24 | O=C(Nc1ncc([N+](=O)[O-])s1)c1ccccc1O [Tizoxanide] (48.8 µM) | 3 (inactive)
25 | O=C(C1CCCCC1)N1CC(=O)N2CCc3ccccc3C2C1 (stereo not given) [Praziquantel] (3.2 µM) | 3.64 (inactive)
26 | CC(C)(C#N)c1cc(Cn2cncn2)cc(C(C)(C)C#N)c1 [Anastrozole] (0.51 µM) | 3.49 (inactive)
27 | CCC(c1ccccc1)c1c(O)oc2ccccc2c1=O (stereo not given) [Phenprocoumon] (64.2 µM) | 3.97 (inactive)
28 | N=C(N)c1ccc(OCCCCCOc2ccc(C(=N)N)cc2)cc1 [Pentamidine] (7.4 µM) | 9.96 (active)
29 | C[C@H]1O[C@@H](O[C@H]2[C@@H](O)C[C@H](O[C@H]3[C@@H](O)C[C@H](O[C@H]4CC[C@@]5(C)[C@H](CC[C@@H]6[C@@H]5CC[C@]5(C)[C@@H](C7=CC(=O)OC7)CC[C@]65O)C4)O[C@@H]3C)O[C@@H]2C)C[C@H](O)[C@@H]1O [Digitoxin] (0.16 µM) | 17.9 (active)
30 | COc1cc(N)c(Cl)cc1C(=O)NC1CCN(CCCOc2ccc(F)cc2)CC1OC (stereo not given) [Cisapride] (0.85 µM) | 2.99 (inactive)
31 | CCN(CC)C(=O)N1CCN(C)CC1 [Diethylcarbamazine] (6.3 µM) | 2.16 (inactive)
32 | OC(c1cc(C(F)(F)F)nc2c(C(F)(F)F)cccc12)C1CCCCN1 (stereo not given) [Mefloquine] (23.8 µM) | 17.1 (active)
33 | COCCCC/C(=N\OCCN)c1ccc(C(F)(F)F)cc1 [Fluvoxamine] (3.9 µM) | 2.47 (inactive)
34 | N#C[C@@H]1C[C@@H]2C[C@@H]2N1C(=O)[C@@H](N)C12CC3CC(CC(O)(C3)C1)C2 [Saxagliptin] (0.38 µM) | 3.33 (inactive)
35 | CC(C)NCC(O)c1ccc(O)c(O)c1 (stereo not given) [Isoproterenol] (11.8 µM) | 4.76 (inactive)

From the supplement of paper PMC6853941
